The supplement of paper PMC11732987, “Enantioselective OTUD7B fragment discovery through chemoproteomics screening and high-throughput optimisation” (Communications Chemistry, 2025)

Columns and labels:
Assay in all cases: log2 ratio of Biotin-Ahx-Ub-VS probe labelling (fragment/DMSO); higher = less target engagement (more negative = stronger competition), active = hit call of the paper (q ≤ 0.05, log2 ratio ≤ -1)
Settings in all cases: compound concentration: 200 uM; treatment time: 3 h
USP34 = USP34 (UniProt Q70CQ2)
USP34, sequence (Q70CQ2 whole entry, the tested form may be a part): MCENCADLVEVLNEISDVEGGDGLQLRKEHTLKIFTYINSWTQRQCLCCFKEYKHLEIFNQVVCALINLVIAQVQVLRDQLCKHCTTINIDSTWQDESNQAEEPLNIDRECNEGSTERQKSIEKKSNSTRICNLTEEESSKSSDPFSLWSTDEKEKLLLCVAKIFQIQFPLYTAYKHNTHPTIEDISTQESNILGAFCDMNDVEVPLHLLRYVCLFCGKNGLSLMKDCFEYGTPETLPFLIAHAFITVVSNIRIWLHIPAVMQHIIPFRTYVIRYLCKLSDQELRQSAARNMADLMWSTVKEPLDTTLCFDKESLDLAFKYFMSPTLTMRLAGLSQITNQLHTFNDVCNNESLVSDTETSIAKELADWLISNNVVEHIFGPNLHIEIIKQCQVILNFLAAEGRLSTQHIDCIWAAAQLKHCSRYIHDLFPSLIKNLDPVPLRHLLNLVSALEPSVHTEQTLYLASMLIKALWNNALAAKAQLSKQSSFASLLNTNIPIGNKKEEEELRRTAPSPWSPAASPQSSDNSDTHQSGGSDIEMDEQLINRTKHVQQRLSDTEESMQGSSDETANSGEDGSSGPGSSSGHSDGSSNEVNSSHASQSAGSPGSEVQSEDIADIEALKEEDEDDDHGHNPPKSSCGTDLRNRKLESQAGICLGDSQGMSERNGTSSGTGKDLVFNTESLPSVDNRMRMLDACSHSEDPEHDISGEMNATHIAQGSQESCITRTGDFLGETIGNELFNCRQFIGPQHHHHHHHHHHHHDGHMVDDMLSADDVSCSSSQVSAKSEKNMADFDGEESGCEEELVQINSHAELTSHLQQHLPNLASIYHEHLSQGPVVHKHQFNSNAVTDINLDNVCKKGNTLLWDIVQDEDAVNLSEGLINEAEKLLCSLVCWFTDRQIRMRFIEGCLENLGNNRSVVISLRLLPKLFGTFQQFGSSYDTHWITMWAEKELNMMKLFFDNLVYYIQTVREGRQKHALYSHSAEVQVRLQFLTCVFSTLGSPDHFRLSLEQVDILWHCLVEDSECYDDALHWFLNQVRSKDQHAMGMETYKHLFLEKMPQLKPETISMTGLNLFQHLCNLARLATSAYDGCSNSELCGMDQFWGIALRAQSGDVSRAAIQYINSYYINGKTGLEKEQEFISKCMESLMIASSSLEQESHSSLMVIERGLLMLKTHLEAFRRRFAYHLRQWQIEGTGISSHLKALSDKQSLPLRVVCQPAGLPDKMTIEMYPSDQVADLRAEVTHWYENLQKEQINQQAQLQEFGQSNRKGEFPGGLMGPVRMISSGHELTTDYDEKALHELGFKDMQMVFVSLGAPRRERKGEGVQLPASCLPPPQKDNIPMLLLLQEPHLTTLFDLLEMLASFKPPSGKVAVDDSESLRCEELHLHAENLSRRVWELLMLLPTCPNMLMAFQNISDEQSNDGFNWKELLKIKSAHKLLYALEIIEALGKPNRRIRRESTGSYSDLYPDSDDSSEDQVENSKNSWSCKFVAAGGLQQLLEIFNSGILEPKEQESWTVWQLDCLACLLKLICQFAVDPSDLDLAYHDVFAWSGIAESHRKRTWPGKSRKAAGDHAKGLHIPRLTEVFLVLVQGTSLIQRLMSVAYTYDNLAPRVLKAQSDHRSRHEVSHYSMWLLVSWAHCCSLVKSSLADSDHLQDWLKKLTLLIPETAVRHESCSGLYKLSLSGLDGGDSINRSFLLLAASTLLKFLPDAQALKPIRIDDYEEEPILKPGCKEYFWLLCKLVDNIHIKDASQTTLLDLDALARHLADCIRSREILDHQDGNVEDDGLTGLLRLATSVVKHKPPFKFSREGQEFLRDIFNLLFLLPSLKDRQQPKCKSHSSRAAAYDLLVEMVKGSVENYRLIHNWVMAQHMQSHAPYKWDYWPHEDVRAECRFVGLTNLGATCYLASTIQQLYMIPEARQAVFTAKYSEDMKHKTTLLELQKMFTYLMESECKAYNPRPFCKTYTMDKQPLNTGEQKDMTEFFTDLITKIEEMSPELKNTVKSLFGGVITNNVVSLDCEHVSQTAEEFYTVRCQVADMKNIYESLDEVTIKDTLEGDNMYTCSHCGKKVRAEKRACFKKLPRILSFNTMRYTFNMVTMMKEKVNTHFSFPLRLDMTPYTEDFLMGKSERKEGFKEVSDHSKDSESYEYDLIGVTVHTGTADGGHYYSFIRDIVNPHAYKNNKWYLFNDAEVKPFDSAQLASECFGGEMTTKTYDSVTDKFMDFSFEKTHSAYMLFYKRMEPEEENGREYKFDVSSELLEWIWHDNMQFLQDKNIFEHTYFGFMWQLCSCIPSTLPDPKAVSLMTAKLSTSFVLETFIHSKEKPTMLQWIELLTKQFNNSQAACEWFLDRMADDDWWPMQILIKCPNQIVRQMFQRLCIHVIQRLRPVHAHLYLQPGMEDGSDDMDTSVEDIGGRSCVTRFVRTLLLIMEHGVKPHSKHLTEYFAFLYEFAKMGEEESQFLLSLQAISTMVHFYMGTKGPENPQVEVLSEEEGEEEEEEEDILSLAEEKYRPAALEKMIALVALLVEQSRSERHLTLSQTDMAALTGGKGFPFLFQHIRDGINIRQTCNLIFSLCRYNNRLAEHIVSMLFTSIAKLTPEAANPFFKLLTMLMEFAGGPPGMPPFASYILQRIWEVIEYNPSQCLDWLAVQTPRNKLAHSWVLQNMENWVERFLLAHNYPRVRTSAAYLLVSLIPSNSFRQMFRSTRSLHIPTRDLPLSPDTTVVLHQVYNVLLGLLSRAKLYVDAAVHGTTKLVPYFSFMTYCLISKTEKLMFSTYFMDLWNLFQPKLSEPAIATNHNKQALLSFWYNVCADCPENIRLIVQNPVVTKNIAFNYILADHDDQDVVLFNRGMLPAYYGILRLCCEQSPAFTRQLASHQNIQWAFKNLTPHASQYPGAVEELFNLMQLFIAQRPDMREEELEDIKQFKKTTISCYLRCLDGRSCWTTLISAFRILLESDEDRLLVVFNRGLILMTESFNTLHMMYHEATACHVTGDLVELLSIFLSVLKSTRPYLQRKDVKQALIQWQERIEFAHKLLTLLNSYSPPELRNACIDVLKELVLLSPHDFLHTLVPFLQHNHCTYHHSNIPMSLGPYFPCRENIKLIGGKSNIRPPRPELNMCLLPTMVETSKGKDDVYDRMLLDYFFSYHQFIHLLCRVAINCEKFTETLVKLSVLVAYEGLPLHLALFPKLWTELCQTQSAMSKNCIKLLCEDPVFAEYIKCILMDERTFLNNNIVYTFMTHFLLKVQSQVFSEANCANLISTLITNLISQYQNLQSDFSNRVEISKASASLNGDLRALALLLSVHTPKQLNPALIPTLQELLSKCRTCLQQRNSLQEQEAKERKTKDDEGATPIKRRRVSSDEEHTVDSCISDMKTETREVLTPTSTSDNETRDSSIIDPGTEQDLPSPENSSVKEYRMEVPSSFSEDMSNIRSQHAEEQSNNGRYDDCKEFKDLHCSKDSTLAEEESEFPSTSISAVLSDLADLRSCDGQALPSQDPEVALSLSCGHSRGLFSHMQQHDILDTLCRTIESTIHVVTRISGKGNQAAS
How it was run: (§1)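 Global-median-normalised Spectronaut label-free quantities were compared by unpaired t-test, and values are average log2 ratios of fragment over vehicle. Only proteins with ≥2 unique peptides were used. HEK293T lysate (495 µg per sample) was treated in triplicate with fragment at 200 µM or vehicle for 3 h and then with Biotin-Ahx-Ub-VS at 0.5 µM final for 1 h. Labelled DUBs were then NeutrAvidin-enriched, digested with LysC and trypsin, and run by diaPASEF LC-MS/MS.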

USP36 = biological target: T1, USP36 (UniProt Q9P275)
T1 sequence (whole entry): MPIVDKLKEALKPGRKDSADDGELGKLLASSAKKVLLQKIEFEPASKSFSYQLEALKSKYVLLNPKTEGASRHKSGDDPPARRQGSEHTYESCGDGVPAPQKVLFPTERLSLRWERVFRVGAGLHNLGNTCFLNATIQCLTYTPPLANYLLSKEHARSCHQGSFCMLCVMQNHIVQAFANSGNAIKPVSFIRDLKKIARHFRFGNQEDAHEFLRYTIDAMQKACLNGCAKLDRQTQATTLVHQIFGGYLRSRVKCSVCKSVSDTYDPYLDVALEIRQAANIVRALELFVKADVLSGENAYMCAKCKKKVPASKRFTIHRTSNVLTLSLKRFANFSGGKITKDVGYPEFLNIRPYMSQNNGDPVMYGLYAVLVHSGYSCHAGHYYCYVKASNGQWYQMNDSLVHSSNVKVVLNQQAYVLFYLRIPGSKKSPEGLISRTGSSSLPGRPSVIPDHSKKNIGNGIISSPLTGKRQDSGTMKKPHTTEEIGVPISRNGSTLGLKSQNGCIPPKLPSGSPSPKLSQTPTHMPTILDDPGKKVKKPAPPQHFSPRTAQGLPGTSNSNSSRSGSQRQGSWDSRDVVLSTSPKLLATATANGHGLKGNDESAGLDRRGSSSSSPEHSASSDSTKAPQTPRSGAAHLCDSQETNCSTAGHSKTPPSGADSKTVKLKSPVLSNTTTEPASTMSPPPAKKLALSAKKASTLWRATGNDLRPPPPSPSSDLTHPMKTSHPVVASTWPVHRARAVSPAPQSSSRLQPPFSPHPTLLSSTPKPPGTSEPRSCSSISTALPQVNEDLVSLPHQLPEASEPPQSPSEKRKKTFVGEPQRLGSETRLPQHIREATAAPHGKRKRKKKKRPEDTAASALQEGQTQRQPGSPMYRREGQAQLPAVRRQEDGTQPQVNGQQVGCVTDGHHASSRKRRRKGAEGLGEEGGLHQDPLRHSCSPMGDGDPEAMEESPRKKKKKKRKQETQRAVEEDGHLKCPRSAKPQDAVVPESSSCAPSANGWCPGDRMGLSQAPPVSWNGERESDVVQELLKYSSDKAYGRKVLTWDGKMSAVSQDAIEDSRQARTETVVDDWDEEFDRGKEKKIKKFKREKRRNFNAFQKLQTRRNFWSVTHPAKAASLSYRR
How it was run: as §1

USP38 = biological target: T2, USP38 (UniProt Q8NB14)
T2 sequence (whole entry): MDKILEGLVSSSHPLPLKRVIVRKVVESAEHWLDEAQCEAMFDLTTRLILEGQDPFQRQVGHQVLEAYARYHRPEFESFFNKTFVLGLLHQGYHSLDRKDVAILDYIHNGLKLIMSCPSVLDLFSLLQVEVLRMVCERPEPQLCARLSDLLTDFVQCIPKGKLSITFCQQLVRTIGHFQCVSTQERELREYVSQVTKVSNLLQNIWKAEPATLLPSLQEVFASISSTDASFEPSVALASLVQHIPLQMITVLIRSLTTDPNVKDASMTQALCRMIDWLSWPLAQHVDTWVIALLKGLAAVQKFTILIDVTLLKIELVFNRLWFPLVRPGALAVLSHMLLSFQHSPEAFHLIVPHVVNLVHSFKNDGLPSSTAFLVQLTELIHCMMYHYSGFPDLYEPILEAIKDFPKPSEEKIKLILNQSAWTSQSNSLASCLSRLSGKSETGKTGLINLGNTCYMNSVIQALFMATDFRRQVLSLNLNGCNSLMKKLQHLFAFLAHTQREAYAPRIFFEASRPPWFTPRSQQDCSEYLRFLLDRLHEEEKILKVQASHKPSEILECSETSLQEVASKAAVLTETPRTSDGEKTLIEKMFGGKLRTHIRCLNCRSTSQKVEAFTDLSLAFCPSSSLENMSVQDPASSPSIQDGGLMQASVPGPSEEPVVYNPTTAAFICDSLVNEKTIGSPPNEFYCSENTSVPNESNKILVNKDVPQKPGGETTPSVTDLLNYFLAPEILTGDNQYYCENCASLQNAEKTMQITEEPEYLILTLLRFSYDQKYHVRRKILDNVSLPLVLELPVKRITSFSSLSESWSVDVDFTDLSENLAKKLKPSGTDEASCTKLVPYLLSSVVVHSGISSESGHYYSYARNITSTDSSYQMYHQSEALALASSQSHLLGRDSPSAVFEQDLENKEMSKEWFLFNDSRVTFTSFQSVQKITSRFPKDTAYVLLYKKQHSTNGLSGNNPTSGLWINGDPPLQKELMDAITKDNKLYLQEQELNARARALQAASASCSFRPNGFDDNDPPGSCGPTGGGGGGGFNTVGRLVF
How it was run: as §1

USP39 = biological target: T3, USP39 (UniProt Q53GS9)
T3 sequence (whole entry): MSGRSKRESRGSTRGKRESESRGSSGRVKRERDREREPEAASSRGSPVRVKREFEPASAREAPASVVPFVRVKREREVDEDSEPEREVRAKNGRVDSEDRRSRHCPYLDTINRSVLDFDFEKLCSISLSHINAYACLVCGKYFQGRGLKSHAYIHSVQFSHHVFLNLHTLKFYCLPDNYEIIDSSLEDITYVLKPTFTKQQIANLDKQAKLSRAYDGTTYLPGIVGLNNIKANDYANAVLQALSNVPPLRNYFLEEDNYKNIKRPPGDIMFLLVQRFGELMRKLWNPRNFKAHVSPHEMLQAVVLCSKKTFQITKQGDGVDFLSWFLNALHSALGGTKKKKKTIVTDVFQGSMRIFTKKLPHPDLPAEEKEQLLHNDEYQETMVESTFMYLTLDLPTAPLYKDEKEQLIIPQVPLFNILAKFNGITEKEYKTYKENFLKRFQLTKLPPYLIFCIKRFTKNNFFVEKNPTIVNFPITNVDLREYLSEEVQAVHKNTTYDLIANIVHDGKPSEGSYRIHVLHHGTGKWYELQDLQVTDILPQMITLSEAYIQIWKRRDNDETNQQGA
How it was run: as §1

USP4 = biological target: T4, USP4 (UniProt Q13107)
T4 sequence (whole entry): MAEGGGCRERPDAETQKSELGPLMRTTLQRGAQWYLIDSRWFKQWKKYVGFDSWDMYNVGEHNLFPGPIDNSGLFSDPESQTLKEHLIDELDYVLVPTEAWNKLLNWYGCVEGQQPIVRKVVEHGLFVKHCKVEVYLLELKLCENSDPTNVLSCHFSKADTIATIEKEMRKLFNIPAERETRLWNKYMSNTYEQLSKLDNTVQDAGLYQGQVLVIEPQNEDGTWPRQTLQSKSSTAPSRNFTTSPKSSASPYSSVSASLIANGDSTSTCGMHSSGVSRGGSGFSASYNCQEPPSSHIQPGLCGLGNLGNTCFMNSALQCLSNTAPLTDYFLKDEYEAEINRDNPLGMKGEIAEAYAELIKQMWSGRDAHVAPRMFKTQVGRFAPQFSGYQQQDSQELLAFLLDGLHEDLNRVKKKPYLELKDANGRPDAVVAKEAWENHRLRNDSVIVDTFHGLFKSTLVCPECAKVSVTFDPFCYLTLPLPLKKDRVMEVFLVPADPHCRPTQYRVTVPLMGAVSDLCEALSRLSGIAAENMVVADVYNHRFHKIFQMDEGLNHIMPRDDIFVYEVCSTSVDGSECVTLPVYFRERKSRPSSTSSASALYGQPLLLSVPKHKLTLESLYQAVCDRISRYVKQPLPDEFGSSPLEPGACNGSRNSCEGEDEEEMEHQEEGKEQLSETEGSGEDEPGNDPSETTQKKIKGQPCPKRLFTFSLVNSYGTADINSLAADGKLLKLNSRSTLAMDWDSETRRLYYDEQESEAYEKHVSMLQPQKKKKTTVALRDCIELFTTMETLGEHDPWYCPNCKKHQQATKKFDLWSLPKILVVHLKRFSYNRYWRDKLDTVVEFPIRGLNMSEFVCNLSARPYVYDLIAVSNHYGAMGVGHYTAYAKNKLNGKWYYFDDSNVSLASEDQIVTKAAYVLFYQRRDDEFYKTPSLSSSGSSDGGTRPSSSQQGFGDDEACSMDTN
How it was run: as §1

Measured: log2 ratio of Biotin-Ahx-Ub-VS probe labelling

O=C(CCl)N[C@H]1CCS(=O)(=O)c2ccccc21
inactive: USP34 -0.277 | USP36 -0.115 | USP38 -0.13 | USP39 -0.176 | USP4 -0.212
